# Measured values reported in paper PMC8384837, “Expanding the binding specificity for RNA recognition by a PUF domain”.
# Positions count from the first letter of the chain named.
# How the values were obtained:
# Experiment in all cases: yeast three-hybrid, YBZ-1, SC-Leu-His + 0.5 mM 3-AT, 4 days
# Conditions in all cases: tags: N-Gal4 AD-HA kept; label: inside an RPR1-promoter hybrid RNA with tandem MS2 sites; ssRNA
# PUM1 PUF domain R8-IWR = PUM1 PUF domain R8-IWR (Homo sapiens, UniProt Q14671 828-1176, N1122I;Y1123W;Q1126R)
# Method in brief: (§1)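 Sequencing with Illumina followed PCR amplification of the repeat regions from transformants grown four days on SC-Leu (input) or SC-Leu-His + 0.5 mM 3-AT (selection). The transformants were strain YBZ-1 with a LexA–MS2 coat fusion and a HIS3 reporter, carrying Pumilio-1 PUF domain libraries and matching RNA elements. The interaction score is the log change in variant frequency from input to selection, computed in log2 with a pseudocount of 1 for absent variants.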
# PUM1 PUF domain R2-IWD = PUM1 PUF domain R2-IWD (Homo sapiens, UniProt Q14671 828-1176, N899I;Y900W;Q903D)
# Chain of PUM1 PUF domain R2-IWD (Q14671 828-1176 N899I/Y900W/Q903D): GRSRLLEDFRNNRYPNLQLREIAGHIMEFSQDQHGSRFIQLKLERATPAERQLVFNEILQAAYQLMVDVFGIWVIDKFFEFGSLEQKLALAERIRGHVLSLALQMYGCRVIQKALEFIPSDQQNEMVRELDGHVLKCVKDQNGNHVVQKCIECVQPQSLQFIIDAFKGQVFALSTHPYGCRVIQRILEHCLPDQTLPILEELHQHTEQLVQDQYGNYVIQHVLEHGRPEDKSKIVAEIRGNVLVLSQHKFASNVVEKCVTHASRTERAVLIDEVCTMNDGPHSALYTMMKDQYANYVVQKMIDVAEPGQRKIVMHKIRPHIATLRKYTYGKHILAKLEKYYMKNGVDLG
# Method in brief: as §1
# PUM1 PUF domain R2-VFR = PUM1 PUF domain R2-VFR (Homo sapiens, UniProt Q14671 828-1176, N899V;Y900F;Q903R)
# Chain of PUM1 PUF domain R2-VFR (Q14671 828-1176 N899V/Y900F/Q903R): as the sequence (Q14671 828-1176 N899I/Y900W/Q903D) above, with I72V, W73F, D76R counted along it
# Method in brief: as §1
# PUM1 PUF domain R2-VHP = PUM1 PUF domain R2-VHP (Homo sapiens, UniProt Q14671 828-1176, N899V;Y900H;Q903P)
# Chain of PUM1 PUF domain R2-VHP (Q14671 828-1176 N899V/Y900H/Q903P): as the sequence (Q14671 828-1176 N899I/Y900W/Q903D) above, with I72V, W73H, D76P counted along it
# Method in brief: as §1
# PUM1 PUF domain R4-MNG = PUM1 PUF domain R4-MNG (Homo sapiens, UniProt Q14671 828-1176, N971M;H972N;Q975G)
# Chain of PUM1 PUF domain R4-MNG (Q14671 828-1176 N971M/H972N/Q975G): as the sequence (Q14671 828-1176 N899I/Y900W/Q903D) above, with I72N, W73Y, D76Q, N144M, H145N, Q148G counted along it
# Method in brief: as §1
# PUM1 PUF domain R4-ARM = PUM1 PUF domain R4-ARM (Homo sapiens, UniProt Q14671 828-1176, N971A;H972R;Q975M)
# Method in brief: as §1
# PUM1 PUF domain R5-EVC = PUM1 PUF domain R5-EVC (Homo sapiens, UniProt Q14671 828-1176, C1007E;R1008V;Q1011C)
# Chain of PUM1 PUF domain R5-EVC (Q14671 828-1176 C1007E/R1008V/Q1011C): as the sequence (Q14671 828-1176 N899I/Y900W/Q903D) above, with I72N, W73Y, D76Q, C180E, R181V, Q184C counted along it
# Method in brief: as §1
# PUM1 PUF domain R5-RYR = PUM1 PUF domain R5-RYR (Homo sapiens, UniProt Q14671 828-1176, C1007R;R1008Y;Q1011R)
# Method in brief: as §1
# PUM1 PUF domain R6-YRS = target: T1, PUM1 PUF domain R6-YRS (Homo sapiens, UniProt Q14671 828-1176, N1043Y;Y1044R;Q1047S)
# T1 sequence: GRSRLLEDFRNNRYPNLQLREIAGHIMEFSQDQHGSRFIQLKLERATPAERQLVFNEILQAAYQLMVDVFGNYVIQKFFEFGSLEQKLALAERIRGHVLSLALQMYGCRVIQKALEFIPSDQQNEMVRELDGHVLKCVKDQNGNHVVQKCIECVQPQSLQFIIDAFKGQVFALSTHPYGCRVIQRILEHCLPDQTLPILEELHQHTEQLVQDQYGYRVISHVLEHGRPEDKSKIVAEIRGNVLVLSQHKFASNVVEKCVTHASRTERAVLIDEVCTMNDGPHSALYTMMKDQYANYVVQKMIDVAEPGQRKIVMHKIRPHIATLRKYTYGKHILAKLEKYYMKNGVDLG
# Method in brief: as §1
# PUM1 PUF domain R5-KYV = PUM1 PUF domain R5-KYV (Homo sapiens, UniProt Q14671 828-1176, C1007K;R1008Y;Q1011V)
# Method in brief: as §1
# PUM1 PUF domain R1-RTR = PUM1 PUF domain R1-RTR (Homo sapiens, UniProt Q14671 828-1176, S863R;R864T;Q867R)
# Method in brief: as §1
# PUM1 PUF domain R4-SPV = PUM1 PUF domain R4-SPV (Homo sapiens, UniProt Q14671 828-1176, N971S;H972P;Q975V)
# Method in brief: as §1
# PUM1 PUF domain R7-RRS = PUM1 PUF domain R7-RRS (Homo sapiens, UniProt Q14671 828-1176, S1079R;N1080R;E1083S)
# Method in brief: as §1
# PUM1 PUF domain R3-TYW = PUM1 PUF domain R3-TYW (Homo sapiens, UniProt Q14671 828-1176, C935T;R936Y;Q939W)
# Method in brief: as §1
# PUM1 PUF domain R6-RWK = target: T2, PUM1 PUF domain R6-RWK (Homo sapiens, UniProt Q14671 828-1176, N1043R;Y1044W;Q1047K)
# T2 sequence: T1 sequence with Y216R, R217W, S220K
# Method in brief: as §1
# PUM1 PUF domain R3-EYE = PUM1 PUF domain R3-EYE (Homo sapiens, UniProt Q14671 828-1176, C935E;R936Y;Q939E)
# Method in brief: as §1
# PUM1 PUF domain R4-PTC = PUM1 PUF domain R4-PTC (Homo sapiens, UniProt Q14671 828-1176, N971P;H972T;Q975C)
# Method in brief: as §1
# PUM1 PUF domain R3-CRD = PUM1 PUF domain R3-CRD (Homo sapiens, UniProt Q14671 828-1176, Q939D)
# Method in brief: as §1
# PUM1 PUF domain R4-SNY = PUM1 PUF domain R4-SNY (Homo sapiens, UniProt Q14671 828-1176, N971S;H972N;Q975Y)
# Method in brief: as §1
# PUM1 PUF domain R7-AVK = PUM1 PUF domain R7-AVK (Homo sapiens, UniProt Q14671 828-1176, S1079A;N1080V;E1083K)
# Method in brief: as §1
sequence,measurement,setting,value
GGCUAGAACUAGUGGAUCCCCCGGCGCCCGGCGGCUCGAGCCCGGGUAAGCGUAAAUAGUCUGCAUGCCGCCGGGCGCCAUGCCUGCAGGUCGACUCUAGAAAACAUG,binding signal,PUM1 PUF domain R8-IWR,5.25 log2 enrichment (interaction score)
GGCUAGAACUAGUGGAUCCCCCGGCGCCCGGCGGCUCGAGCCCGGGUAAGUGUAAAAAGUCUGCAUGCCGCCGGGCGCCAUGCCUGCAGGUCGACUCUAGAAAACAUG,binding signal,PUM1 PUF domain R2-IWD,2.12 log2 enrichment (interaction score)
same,binding signal,PUM1 PUF domain R2-VFR,5.64 log2 enrichment (interaction score)
same,binding signal,PUM1 PUF domain R2-VHP,2.73 log2 enrichment (interaction score)
GGCUAGAACUAGUGGAUCCCCCGGCGCCCGGCGGCUCGAGCCCGGGUAAGUGUACAUAGUCUGCAUGCCGCCGGGCGCCAUGCCUGCAGGUCGACUCUAGAAAACAUG,binding signal,PUM1 PUF domain R4-MNG,2.1 log2 enrichment (interaction score)
same,binding signal,PUM1 PUF domain R4-ARM,2.37 log2 enrichment (interaction score)
GGCUAGAACUAGUGGAUCCCCCGGCGCCCGGCGGCUCGAGCCCGGGUAAGUGUGAAUAGUCUGCAUGCCGCCGGGCGCCAUGCCUGCAGGUCGACUCUAGAAAACAUG,binding signal,PUM1 PUF domain R5-EVC,3.25 log2 enrichment (interaction score)
same,binding signal,PUM1 PUF domain R5-RYR,2.14 log2 enrichment (interaction score)
GGCUAGAACUAGUGGAUCCCCCGGCGCCCGGCGGCUCGAGCCCGGGUAAGUGAAAAUAGUCUGCAUGCCGCCGGGCGCCAUGCCUGCAGGUCGACUCUAGAAAACAUG,binding signal,PUM1 PUF domain R6-YRS,3.7 log2 enrichment (interaction score)
GGCUAGAACUAGUGGAUCCCCCGGCGCCCGGCGGCUCGAGCCCGGGUAAGUGUCAAUAGUCUGCAUGCCGCCGGGCGCCAUGCCUGCAGGUCGACUCUAGAAAACAUG,binding signal,PUM1 PUF domain R5-RYR,4.57 log2 enrichment (interaction score)
same,binding signal,PUM1 PUF domain R5-KYV,5.44 log2 enrichment (interaction score)
GGCUAGAACUAGUGGAUCCCCCGGCGCCCGGCGGCUCGAGCCCGGGUAAGUGUAAAUCGUCUGCAUGCCGCCGGGCGCCAUGCCUGCAGGUCGACUCUAGAAAACAUG,binding signal,PUM1 PUF domain R1-RTR,1.13 log2 enrichment (interaction score)
GGCUAGAACUAGUGGAUCCCCCGGCGCCCGGCGGCUCGAGCCCGGGUAAGUGUAUAUAGUCUGCAUGCCGCCGGGCGCCAUGCCUGCAGGUCGACUCUAGAAAACAUG,binding signal,PUM1 PUF domain R4-SPV,3.71 log2 enrichment (interaction score)
same,binding signal,PUM1 PUF domain R4-ARM,1.47 log2 enrichment (interaction score)
GGCUAGAACUAGUGGAUCCCCCGGCGCCCGGCGGCUCGAGCCCGGGUAAGUCUAAAUAGUCUGCAUGCCGCCGGGCGCCAUGCCUGCAGGUCGACUCUAGAAAACAUG,binding signal,PUM1 PUF domain R7-RRS,4.47 log2 enrichment (interaction score)
GGCUAGAACUAGUGGAUCCCCCGGCGCCCGGCGGCUCGAGCCCGGGUAAGUGUUAAUAGUCUGCAUGCCGCCGGGCGCCAUGCCUGCAGGUCGACUCUAGAAAACAUG,binding signal,PUM1 PUF domain R5-RYR,4.47 log2 enrichment (interaction score)
same,binding signal,PUM1 PUF domain R5-KYV,4.52 log2 enrichment (interaction score)
GGCUAGAACUAGUGGAUCCCCCGGCGCCCGGCGGCUCGAGCCCGGGUAAGUGUAAAUUGUCUGCAUGCCGCCGGGCGCCAUGCCUGCAGGUCGACUCUAGAAAACAUG,binding signal,PUM1 PUF domain R1-RTR,2.2 log2 enrichment (interaction score)
GGCUAGAACUAGUGGAUCCCCCGGCGCCCGGCGGCUCGAGCCCGGGUAAGUGUAAAUAGUCUGCAUGCCGCCGGGCGCCAUGCCUGCAGGUCGACUCUAGAAAACAUG,binding signal,PUM1 PUF domain R3-TYW,5.67 log2 enrichment (interaction score)
same,binding signal,PUM1 PUF domain R4-SPV,1.64 log2 enrichment (interaction score)
same,binding signal,PUM1 PUF domain R5-RYR,2.49 log2 enrichment (interaction score)
same,binding signal,PUM1 PUF domain R6-RWK,6.43 log2 enrichment (interaction score)
same,binding signal,PUM1 PUF domain R3-EYE,2.67 log2 enrichment (interaction score)
same,binding signal,PUM1 PUF domain R5-KYV,4.2 log2 enrichment (interaction score)
same,binding signal,PUM1 PUF domain R8-IWR,3.98 log2 enrichment (interaction score)
same,binding signal,PUM1 PUF domain R4-PTC,3.57 log2 enrichment (interaction score)
same,binding signal,PUM1 PUF domain R4-ARM,4.11 log2 enrichment (interaction score)
same,binding signal,PUM1 PUF domain R3-CRD,5 log2 enrichment (interaction score)
same,binding signal,PUM1 PUF domain R4-SNY,2.33 log2 enrichment (interaction score)
GGCUAGAACUAGUGGAUCCCCCGGCGCCCGGCGGCUCGAGCCCGGGUAAGUGUAAUUAGUCUGCAUGCCGCCGGGCGCCAUGCCUGCAGGUCGACUCUAGAAAACAUG,binding signal,PUM1 PUF domain R3-EYE,5.03 log2 enrichment (interaction score)
same,binding signal,PUM1 PUF domain R3-CRD,1.14 log2 enrichment (interaction score)
GGCUAGAACUAGUGGAUCCCCCGGCGCCCGGCGGCUCGAGCCCGGGUAAGUUUAAAUAGUCUGCAUGCCGCCGGGCGCCAUGCCUGCAGGUCGACUCUAGAAAACAUG,binding signal,PUM1 PUF domain R7-RRS,4.29 log2 enrichment (interaction score)
same,binding signal,PUM1 PUF domain R7-AVK,4.11 log2 enrichment (interaction score)
